Measured values: PubChem BioAssay AID449762 (Southern Research Specialized Biocontainment Screening …, 2010)
The campaign covered roughly 330,000 compounds. About 1,900 (0.58%) were called active. Roughly 4% stayed inconclusive and do not appear here. Rule as the data show it: inconclusive = inhibition above about 70% without an active follow-up result; inactive = below that. Only a sample is shown. Measured potencies and affinities stand elsewhere.

Test: M. tuberculosis growth inhibition, HTS (AID 449762);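 also: bacterial growth assessed after seven days of incubation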
Conditions: M. tuberculosis H37Rv growth inhibition, 7H9 media; at 25 µM; hits give high values

Row | Compound | inhibition
1 | COc1ccc(CCNCC(=O)Nc2ccc(OC(F)F)cc2)cc1 | -4.99% (inactive)
2 | CCCCC1CCC(C(=O)N(CCCC)c2c(N)n(CCCC)c(=O)[nH]c2=O)CC1 (stereo not drawn) | -9.54% (inactive)
3 | CC1CCc2c(sc3nc(CN4CCOCC4)nc(N4CCc5ccccc5C4)c23)C1 (stereo not drawn) | 6.42% (inactive)
4 | Clc1nc(CN2CCOCC2)nc2sc3c(c12)CCC3 | 6.4% (inactive)
5 | CCc1ccccc1Nc1nc(N)nc(CSCC(=O)c2cc(C)n(C)c2C)n1 | -11.5% (inactive)
6 | O=C(NCCCc1ccc(F)cc1)C1CCC(=O)N(CCCN2CCCC2=O)C1 (stereo not drawn) | 11.4% (inactive)
7 | O=C1OCCC1Sc1nnc(-c2ccccc2)o1 (stereo not drawn) | -4.39% (inactive)
8 | O=C1CC(Sc2nnc(-c3ccccc3)o2)C(=O)N1c1ccccc1 (stereo not drawn) | -3.28% (inactive)
9 | COc1ccccc1OCC(=O)Nc1ccc(S(=O)(=O)N2CCOCC2)cc1 | -3.94% (inactive)
10 | CCCCn1c(=O)[nH]c(=O)c2c1nc(-c1ccsc1)n2Cc1ccccc1 | 7.19% (inactive)
11 | CC(C)c1nnc2n1N=C(c1ccc(Cl)cc1)CS2 | 45.3% (inactive)
12 | CCC(=O)Nc1ccc(C2=Nn3c(nnc3C(C)C)SC2)cc1 | 9.12% (inactive)
13 | Cc1ccc(CN2CCSc3ccc(C(=O)NCC4CCCO4)cc32)cc1 (stereo not drawn) | -1.08% (inactive)
14 | Nc1ccc(Nc2ccc([N+](=O)[O-])cc2[N+](=O)[O-])cc1 | 4.35% (inactive)
15 | Nc1cc([N+](=O)[O-])ccc1Nc1ccccc1 | 2.95% (inactive)
16 | COc1ccc2sc(-c3ccc(S(C)(=O)=O)cc3)c(C(=O)NCCc3c[nH]c4ccccc34)c2c1 | 0.16% (inactive)
17 | CN1C(=O)N(C)C(=O)C2(Cc3cc(N)ccc3N3CCN(c4ccccc4F)CC32)C1=O (stereo not drawn) | -0.78% (inactive)
18 | Cc1ccc(C(=O)NC(=S)N(C)C2CCCCC2)cc1 | 62.7% (inactive)
19 | CN(C(=S)NC(=O)c1ccccc1)C1CCCCC1 | 60.5% (inactive)
20 | O=C(NCc1ccc2c(c1)OCO2)C1CCC(CNS(=O)(=O)c2ccc(Cl)cc2)CC1 (stereo not drawn) | -12% (inactive)
21 | O=C(CN1C(=O)NC2(CCCC2)C1=O)N1CCN(S(=O)(=O)c2ccc(Cl)c(C(F)(F)F)c2)CC1 | -1.26% (inactive)
22 | CC1CCCC(C)N1/N=C/c1cccc(Br)c1 (stereo not drawn) | 2.02% (inactive)
23 | Brc1ccc2[nH]cc(/C=N/N3CCCCC3)c2c1 | -3.65% (inactive)
24 | CCCCNS(=O)(=O)c1ccc(OC)c2ncccc12 | -7.49% (inactive)

Row | Compound | inhibition
25 | COc1cc(NC(=O)c2ccc3snnc3c2)cc(OC)c1 | -2.63% (inactive)
26 | COC(=O)[C@H](C)NC(=O)c1cc2c(cn1)[nH]c1ccccc12 | 25.1% (inactive)
27 | C[C@H](NC(=O)c1cc2c(cn1)[nH]c1ccccc12)C(=O)O | 61.1% (inactive)
28 | Cc1cc(C)c2nc(-c3ccccn3)cc(C(=O)NCCc3ccc(S(N)(=O)=O)cc3)c2c1 | 2.93% (inactive)
29 | O=C(CSC1=NC(=O)C(c2ccccc2)C(=O)N1)Nc1cccc(Cl)c1 (stereo not drawn) | -1.6% (inactive)
30 | NS(=O)(=O)c1ccc(NC(=O)CSC2=NC(=O)C(c3ccccc3)C(=O)N2)cc1 (stereo not drawn) | -4.16% (inactive)
31 | CC1CC(NC(=O)CC#N)CC(C)(C)C1 (stereo not drawn) | -2.07% (inactive)
32 | CCNC(=O)CC1C(=O)N(c2ccc(C)cc2)C(=O)N1CCc1sccc1C (stereo not drawn) | -0.52% (inactive)
33 | COc1ccc(OC)c(N(CC(=O)Nc2ccccc2)S(=O)(=O)c2ccccc2)c1 | -0.48% (inactive)
34 | CC1(C(=O)O)CCCC2(C)c3cc(O)ccc3CCC12 (stereo not drawn) | -4.51% (inactive)
35 | CC(C)(O)c1ccc2c(c1)CCC1C(C)(C(=O)O)CCCC21C (stereo not drawn) | -2.51% (inactive)
36 | Cc1cc(CN(C)C(=O)C2CCC(=O)N(CCc3ccccc3)C2)n[nH]1 (stereo not drawn) | 8.05% (inactive)
37 | CC(=O)Nc1ccc(SC(C)C(=O)NC(N)=O)cc1 (stereo not drawn) | -6.23% (inactive)
38 | NC1=NC[C@H](Cc2ccc(O)cc2)N1CCc1cccc(F)c1 | -2.28% (inactive)
39 | NC1=NC[C@@H](Cc2ccc(O)cc2)N1CCc1cccc2ccccc12 | 7.62% (inactive)
40 | Cc1cc(=O)oc2cc(OCC(=O)N3CCCC3)ccc12 | -4.87% (inactive)
41 | COc1ccccc1CCC(=O)NNC(=O)c1cccs1 | -0.29% (inactive)
42 | CCCCCCCCCCOC(=O)Cn1c(COc2ccccc2OC)[n+](C)c2ccccc21 | 54.7% (inactive)
43 | CCCCCCCCCCOC(=O)Cn1c(COc2ccccc2)[n+](C)c2ccccc21 | 49.6% (inactive)
44 | COc1ccc([C@H]2CC(=O)C=C(c3cc4ccccc4c4ccccc34)C2)cc1 | -1.17% (inactive)
45 | COc1ccc([C@H]2CC(=O)C=C(c3ccc(Br)c4ccccc34)C2)cc1 | 67.8% (inactive)
46 | COc1ccc(-c2[nH]ncc2CN2CCCOc3c(cccc3OC)C2)c(OC)c1 | 9.33% (inactive)
47 | O=C1CCCN1CCC(=O)N1CCCC(Nc2ccc(F)cc2)C1 (stereo not drawn) | -9.8% (inactive)
48 | OC(CN1CCN(c2ccccc2Cl)CC1)c1ccccc1 (stereo not drawn) | 2.61% (inactive)

Row | Compound | inhibition
49 | CC(=O)Nc1ccc(NC(=O)C/C(C)=N/NC(N)=S)cc1 | 3.29% (inactive)
50 | C/C(CC(=O)Nc1cc(Cl)ccc1C)=N\NC(N)=O | 4.8% (inactive)
51 | COc1ccc(C2(c3ccc(OC)cc3)NC(=O)N(CC(=O)Nc3ccc(C(=O)N(C)C)cc3)C2=O)cc1 | -1.84% (inactive)
52 | CCN=c1scc(-c2ccco2)n1/N=C/c1ccc(O)cc1 | 28.5% (inactive)
53 | CC(C)N=c1scc(-c2ccco2)n1/N=C/c1ccc(O)c(O)c1 | 9.93% (inactive)
54 | COc1ccc(S(=O)(=O)Nc2ccccc2N2CCOCC2)cc1OC | 3.88% (inactive)
55 | CC(Nc1cc(C)cc(C)c1)=[N+](C)CCNS(=O)(=O)c1ccc(Cl)cc1 | -13.9% (inactive)
56 | Cc1ccc(-c2nsc3c(N4CCC(C(N)=O)CC4)ncnc23)cc1 | -5.48% (inactive)
57 | O=c1c(C=NCc2ccccc2)c(NCc2ccccc2)nc2ccccn12 | 11.6% (inactive)
58 | COc1ccc(C(=O)N/C(N)=N/c2nc3ccccc3o2)cc1 | 43% (inactive)
59 | COC(=O)CSc1nc2ccccc2o1 | 20% (inactive)
60 | O=C(O)c1ccc(NS(=O)(=O)c2ccc3c(c2)OCCCO3)cc1 | 5.48% (inactive)
61 | COc1ccc(N(CC(=O)NC2CCCCCC2)S(=O)(=O)c2ccccc2)cc1Cl | 11.1% (inactive)
62 | O=[N+]([O-])c1ccc(Cl)c(-c2ccc(/C=N/n3cnnc3)o2)c1 | -1.71% (inactive)
63 | O=[N+]([O-])c1cc(-c2ccc(/C=N/n3cnnc3)o2)ccc1Cl | 16.1% (inactive)
64 | C/C=C1\COC(C(=O)NCCCN2CCCC2=O)(C(F)(F)F)C=C1C=C(C)C (stereo not drawn) | 2.64% (inactive)
65 | CN(C(=O)CSC1=Nc2ccccc2C2=NC(c3ccccc3)C(=O)N12)C1CCCCC1 (stereo not drawn) | -5.75% (inactive)
66 | NC(=O)CSC1=Nc2ccccc2C2=NC(c3ccccc3)C(=O)N12 (stereo not drawn) | 4.02% (inactive)
67 | NC(=O)Cn1nc(-c2ccccc2)nc1-c1ccccc1 | -2.98% (inactive)
68 | CCOC(=O)Cn1c(-c2ccccc2)cc(SC)c(C#N)c1=O | 13.1% (inactive)
69 | CCOC(=O)Cn1nnc(-c2ccccc2)n1 | -9.53% (inactive)
70 | CCn1c(-c2ccccc2)ccc(C#N)c1=O | -2.43% (inactive)
71 | COc1cc2cnc(-c3ccccc3)cc2cc1OC | 61.6% (inactive)
72 | CN(C)/C=N/NC(=O)c1ccc(Cl)cc1 | -3.16% (inactive)

Row | Compound | inhibition
73 | O=C(CCCCCn1nnc2ccccc2c1=O)Nc1ccccc1F | -1.21% (inactive)
74 | COc1ccc(CNC(=O)CN(Cc2ccc(Cl)cc2)S(=O)(=O)c2ccccc2)cc1 | -11.8% (inactive)
75 | CCC(=O)Nc1cc(-c2nn(C)c(=O)c3ccccc23)ccc1N1CCCCC1 | -0.54% (inactive)
76 | CC(=O)Nc1cc(-c2nn(C)c(=O)c3ccccc23)ccc1N1CCCCC1 | 5.24% (inactive)
77 | CC(=Nc1ccc2c(c1)CCC2)c1c(O)n(-c2ccccc2)c(=O)[nH]c1=O | 0.86% (inactive)
78 | Cc1cccc(CS(=O)(=O)Cc2ccc(C(=O)NCCCN3CCOCC3)o2)c1 | -7.1% (inactive)
79 | COc1cc(Cl)c(C)cc1NC(=O)COC(=O)C(NS(=O)(=O)c1ccc(Cl)cc1)C(C)O (stereo not drawn) | -9.26% (inactive)
80 | Cc1ccc(NC(=O)COC(=O)C(NS(=O)(=O)c2ccc(Cl)cc2)C(C)O)cc1 (stereo not drawn) | -2.52% (inactive)
81 | OCC(CBr)(CBr)CBr | -6.91% (inactive)
82 | CCC1=NC(c2ccc(OC)cc2)N(O)C1(C)C (stereo not drawn) | -1.62% (inactive)
83 | CC(O)(CS(=O)(=O)Cc1ccccc1)C(=O)Nc1cccc(C(F)(F)F)c1 (stereo not drawn) | 8.28% (inactive)
84 | C(=N\Nc1nc(Nc2ccccc2)nc(N2CCOCC2)n1)/c1c[nH]c2ccccc12 | 41.1% (inactive)
85 | Cc1[nH]c2ccccc2c1/C=N/Nc1nc(Nc2ccc(F)cc2)nc(N2CCOCC2)n1 | 62.1% (inactive)
86 | Cc1ccc(C)c(S(=O)(=O)N2CCC(c3nc4c(nnn4Cc4ccc(F)cc4)c(=O)[nH]3)CC2)c1 | 7.99% (inactive)
87 | O=c1[nH]c(C2CCN(S(=O)(=O)c3ccc4c(c3)OCCO4)CC2)nc2c1nnn2Cc1ccc(F)cc1 | 37.9% (inactive)
88 | Cn1c(CC(=O)Nc2ccc(F)cc2)c(Sc2ccccc2)c2ccccc21 | 3.85% (inactive)
89 | NC(=O)C1CCCN(C(=S)NCc2ccc3c(c2)OCO3)C1 (stereo not drawn) | -1.44% (inactive)
90 | CCOc1cc(/C=C/C(=O)OCC(=O)NCC2CCCO2)cc(Cl)c1OC (stereo not drawn) | 1.07% (inactive)
91 | O=C(c1ccc(Cl)cc1)N1CCCC(c2ccccc2)=N1 | 2.03% (inactive)
92 | O=C(C1CC1)N1N=C(c2ccc(Cl)cc2)CC1(O)C(F)(F)F (stereo not drawn) | 49% (inactive)
93 | CCN(CCO)C(=S)Nc1cc(S(=O)(=O)N(C)C)ccc1C | -0.4% (inactive)
